Holding throughout (assay): NCI-60 one-dose screen, 48 h (100 = growth as untreated, 0 = no growth, -100 = all killed)
Common to all, as to settings: 10 µM unless noted

The test system of experiment [1] is SR leukemia.
For experiment [2], the system named is RPMI-8226 leukemia.
The subject of experiment [3] is OVCAR-8 ovarian.
The subject of experiment [4] is OVCAR-5 ovarian.
The subject of experiment [5] is OVCAR-4 ovarian.
Experiment [6] has as its system SK-OV-3 ovarian.
Experiment [7] has as its system IGROV1 ovarian.
Experiment [8] concerns OVCAR-3 ovarian.
The subject of experiment [9] is HS 578T breast.
For experiment [10], the system named is NCI/ADR-RES ovarian.
Experiment [11] has as its system T-47D breast.
The subject of experiment [12] is BT-549 breast.
Experiment [13] relates to MDA-MB-435 melanoma.
Experiment [14] deals with SW-620 colon.
For experiment [15], the system named is MCF7 breast.
Experiment [16] deals with HCT-116 colon.
Experiment [17] has as its system KM12 colon.
Experiment [18] concerns HCC-2998 colon.

Molecules are shown by their SMILES. About 83,000 compounds went through this panel and 20% of them were active in at least one assay; those are over-represented in the sample as a whole.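 Plates (96-well) were seeded with cells, treated with compound at one concentration, and incubated for 48 hours before percent growth was determined.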 Values without a mark were called inactive. Active and inactive are the calls of the source. The calls were made as follows: active = growth percent below 10; inactive = the rest.

For `CCOC(=O)NC(=S)n1oc(=O)c2ccccc21`, the growth in experiment [1] is 114%; in experiment [2], 101%; in experiment [3], 102%; in experiment [4], 96.6%; in [5], 96.5%; in [6], 104%. Besides, the growth in experiment [7] is 100%; in experiment [8], 105%; in experiment [9] it was 104%; in experiment [10], 105%; in experiment [11], 99.2%; in experiment [12] it was 111%. Also, the growth in experiment [13] is 101%; in [14], 97.5%; in experiment [15] it was 100%; in experiment [16], 101%; in experiment [17], 103%.

Turning to `CCOc1ccc(NC(=O)Nc2ccc(OCC)cc2)cc1`, the growth in experiment [1] was 99.4%; in experiment [2] it was 109%; in experiment [3] it was 103%; in experiment [4], 111%; in experiment [5], 112%; in experiment [6], 103%. Besides, the growth in experiment [7] is 110%; in experiment [8], 105%; in experiment [9] it was 101%; in [10], 106%; in [11], 95.7%; in [12], 113%. The growth is 109% in [13]; 116% in experiment [14]; 94.5% in experiment [15]; 106% in experiment [16]; 103% in experiment [18]; 102% in experiment [17].

In the case of `Cc1c2ncccc2nc2[nH]c3ccc(OCCN(C)C)cc3c12`, the growth in experiment [1] was 12.8%; in [2] it was -31.6% (active); in experiment [3] it was 11.5%; in experiment [4], 47.5%; in experiment [5], 27.5%; in [6], 38.1%. Moreover, the growth was 9.29% (active) in experiment [7]; 51.4% in experiment [8]; 47.9% in [9]; 24.8% in experiment [10]; 32.3% in experiment [11]; 63.2% in experiment [12]. Further, the growth in experiment [13] is 36.8%; in experiment [14] it was 17.3%; in experiment [15] it was 3.49% (active); in [16], 12.6%; in experiment [17], 20.9%.

Turning to `CCN(CC)c1ccc(-c2cc(-c3cc(OC)c(OC)c(OC)c3)nc(N3CCC(O)CC3)c2C#N)cc1`, the growth in [1] is 12%; in [2], -11.8% (active); in [3], 10.6%; in experiment [4], 2.43% (active); in [5], 40.5%; in [6], -5.1% (active). Besides, the growth in experiment [7] was 2.12% (active); in experiment [8], -58.6% (active); in [9], -13.8% (active); in [10], 5.08% (active); in experiment [11], 2.08% (active); in experiment [12], -1.42% (active). For the same molecule, the growth in [13] is -40.8% (active); in experiment [14] it was 9.95% (active); in [15] it was -33.3% (active); in [16] it was -51% (active); in experiment [18] it was -10.5% (active); in [17], -26.8% (active).

Regarding `c1cc(OCCCCCOc2cccc(-c3nc4ccccc4[nH]3)c2)cc(-c2nc3ccccc3[nH]2)c1`, the growth in experiment [1] was -24.8% (active); in experiment [2] it was -47.1% (active); in experiment [3], 15.7%; in experiment [4], 1.07% (active); in experiment [5] it was 8.16% (active); in experiment [6] it was 23.9%. Further, the growth is 10.8% in [7]; 16.8% in experiment [8]; 25.3% in experiment [9]; 0.274% (active) in experiment [10]; 12.2% in [11]; 6.65% (active) in experiment [12]. Besides, the growth in experiment [13] is 8.32% (active); in [14], 12.7%; in [15], -2.42% (active); in experiment [16], 7.44% (active); in experiment [18], 14.2%; in experiment [17], 8.91% (active).

Regarding `Cc1[nH]n(-c2cccc(Cl)c2)c(=O)c1/C=C1\C=c2ccccc2=CC1=O`, the growth in [1] was 29.7%; in experiment [2] it was 96.4%; in [3] it was 22.3%; in experiment [4], 16.9%; in experiment [5], -62.5% (active); in experiment [6], 15.3%. For the same molecule, the growth in experiment [7] was 33.9%; in experiment [8] it was 63.2%; in [9] it was 82.2%; in experiment [10], 75.3%; in experiment [11] it was -7.69% (active); in [12] it was 90.2%. For the same molecule, the growth in experiment [13] was 20.7%; in experiment [14], 31%; in experiment [15], 8.67% (active); in [16], 8.69% (active); in [18] it was -22.2% (active); in [17] it was 21.2%.

As to `CSc1ccc2c3c(n(CCCn4ccnc4)c(=O)c2c1)-c1ccccc1C3=O`, the growth in experiment [1] is 3.2% (active); in experiment [2], 28.9%; in experiment [3] it was 40.2%; in [4] it was 76.5%; in [5] it was 71.8%; in experiment [6], 50.9%. The growth was 58.9% in experiment [7]; 64.5% in [8]; 91.4% in [9]; 35.4% in experiment [10]; 15.9% in experiment [11]; 63.4% in experiment [12]. The growth was 64.6% in experiment [13]; 31.5% in [14]; 9.87% (active) in experiment [15]; 10.6% in [16]; 75.9% in experiment [18]; 45.4% in experiment [17].

Consider `ClC(Cl)c1nc(-c2ccccc2)n2nc(-c3ccccc3)cc2n1`, for which the growth in [1] is 7.56% (active); in experiment [2], 0.699% (active); in experiment [3] it was 16.5%; in experiment [4], 0.621% (active); in [5], -10.8% (active); in experiment [6], 9.58% (active). The growth in [7] is 52.7%; in experiment [8], -28.3% (active); in experiment [9], -27.3% (active); in [10], 6.09% (active); in experiment [11] it was 28.5%; in [12] it was 77.2%. In addition, the growth in experiment [13] is 12%; in [14] it was -35.3% (active); in experiment [15] it was 3.37% (active); in [16], 4.82% (active); in experiment [18], -82.1% (active); in experiment [17], -32% (active).

In the case of `COC(=O)/C=C1/SC(=Nc2ccc(F)cc2)N(CCc2c[nH]c3ccc(O)cc23)C1=O`, the growth in [1] was -4.72% (active); in experiment [2], 4.11% (active); in experiment [3], 26.1%; in experiment [4], 76.3%; in experiment [5], 30.3%; in experiment [6] it was 80.8%. The growth is 24.6% in experiment [7]; 21.5% in experiment [8]; 37.4% in experiment [9]; 32.7% in experiment [10]; 23.7% in [11]; 8.93% (active) in experiment [12]. Further, the growth in experiment [13] was 25.4%; in experiment [14] it was 53.7%; in [15] it was 17%; in experiment [16], 23.1%; in experiment [17] it was 38.3%.

The values above are taken from PubChem BioAssay (NCI).
